# Inconclusive results are not listed. The source made the active and inactive calls. Calls come from the whole dose curve; as a rule, active = well fitted activation curve with a large enough effect in the signal ratio in the repeat runs, with a control signal flat (not every such curve was filed as active); inconclusive = weak or mixed curves; inactive = flat fitted curve, though single readings scatter; the % refers to the signal ratio.
# Test: qHTS assay for small molecule activators of the heat shock response signaling pathway (AID 743210)
# Conditions: HeLa HSE-bla reporter, beta-lactamase ratio, 5 h; series mostly up to 62.6 µM; activation: at the top concentration
# Excerpt: U.S. Tox21 Program National Center for Advancing Translational Sciences [NCATS] NIH Chemical Genomics Center [NCGC] U.S. Environmental Protection Agency [EPA] National Institutes of Environmental Health Sciences [NIEHS] National Toxicology Program [NTP] U.S. Food and Drug Administration [FDA] Tox21 Assay Overview: Various chemicals, environmental and physiological stress conditions may lead to the activation of heat shock response/ unfolded protein response (HSR/UPR). There are three heat shock transcription factors (HSFs) (HSF-1, -2, and -4) mediating transcriptional regulation of the human HSR. To identify the compounds that activate HSR signaling, HSE-bla HeLa cell line (Invitrogen, Carlsbad, CA, USA) containing a beta-lactamase reporter gene under the control of the heat shock response elements was used to screen the Tox21 10K compound library.
# Tox21 Assay Protocol Summary: The CellSensor HSE-bla HeLa cells (Invitrogen, Carlsbad, CA, USA) were dispensed at 1500 cells/6uL/well into 1536-well black wall/clear bottom plates using a Multidrop combi (Thermo Fisher Scientific, Waltham, MA) dispenser. After the assay plates were incubated at 37 C and 5% CO2 overnight, 23 nL of compounds dissolved in DMSO, positive controls or DMSO only was transferred to the assay plate by a Pintool station (Kalypsys, San Diego, CA). The plates were incubated at 37 C for 5 h. After 1 uL of LiveBLAzerTM B/G FRET substrate was added using a Flying Reagent Dispenser (Beckman Coulter, Indianapolis, IN, USA), the plates were incubated at room temperature for 2.5 h, and fluorescence intensity was measured by an Envision plate reader (PerkinElmer, Shelton, CT).
# % is set by controls: 0 for no effect and ±100 for the full control effect.
row,SMILES,activation
1,CN(C)C(=O)Oc1ccc[n+](C)c1,-0.0582% (inactive)
2,CC(C#N)(CCC(=O)O)N=NC(C)(C#N)CCC(=O)O (stereo not given),-1.26% (inactive)
3,CC(=O)Oc1cccc(C)c1,0.477% (inactive)
4,CC(=O)c1cnccn1,-0.378% [at 81.1 µM] (inactive)
5,CC1=CC(=O)[C@H]2C[C@@H]1C2(C)C,-0.399% (inactive)
6,C=COC(=O)C(C)(CC)CCC(C)C (stereo not given),-0.353% (inactive)
7,CC1OC1C1CCC2(C)OC2C1 (stereo not given),-0.657% (inactive)
8,Nc1ccn([C@@H]2O[C@H](CO)[C@@H](O)C2(F)F)c(=O)n1,0.227% (inactive)
9,C[C@H]1C[C@H]2[C@@H]3CCC4=CC(=O)C=C[C@]4(C)[C@H]3C(=O)C[C@]2(C)[C@@]1(O)C(=O)CO,-1.16% (inactive)
10,CN1CCC(=C2c3ccccc3CCc3cccnc32)CC1,1.35% (inactive)
11,CN(C)CCN(C)CCN(C)C,-1.46% (inactive)
12,O=Cc1cccc(Br)c1,-2.08% [at 81.1 µM] (inactive)
13,CC1CCC(CO)CC1 (stereo not given),-1.9% [at 81.1 µM] (inactive)
14,CC(=O)OCC(=O)[C@@]1(O)[C@H](C)C[C@H]2[C@@H]3CCC4=CC(=O)C=C[C@]4(C)[C@@]3(F)[C@@H](O)C[C@@]21C,-1.72% (inactive)
15,C=CN1CCCCCC1=O,-0.324% (inactive)
16,O=C(c1ccccc1)C1(O)CCCCC1,-0.715% (inactive)
17,CC(C)C1CCC(O)CC1 (stereo not given),-0.922% (inactive)
18,CN(C)CCCCCCN(C)C,-1.12% [at 81.1 µM] (inactive)
19,CCO[Si](OCC)(OCC)c1ccccc1,-0.026% (inactive)
20,CCCCN1C=CN(C)C1,2.71% [at 29.1 µM] (inactive)

row,SMILES,activation
1,C1CCC2=NCCCN2CC1,0.665% (inactive)
2,CC1=C(C/C=C(\C)CCC[C@H](C)CCC[C@H](C)CCCC(C)C)C(=O)c2ccccc2C1=O,3.93% (inactive)
3,Cc1nc(C2CCCCC2)c(-c2ccc(S(N)(=O)=O)c(F)c2)o1,-1.23% (inactive)
4,CCCCOCCOC(=O)CCCCCCCCC(=O)OCCOCCCC,-0.854% (inactive)
5,CCOC(=O)OC(C)OC1=C(C(=O)Nc2ccccn2)N(C)S(=O)(=O)c2ccccc21 (stereo not given),-2.22% (inactive)
6,CCNS(=O)(=O)c1ccc(C)cc1,-0.903% [at 81.1 µM] (inactive)
7,CC(C)NNC(=O)c1ccncc1,-0.55% (inactive)
8,CCCCCCCCN1CCCC1=O,-0.171% (inactive)
9,C[C@H]1[C@H](NC(=O)/C(=N/OC(C)(C)C(=O)O)c2csc(N)n2)C(=O)N1S(=O)(=O)O (stereo in doubt),-0.313% (inactive)
10,COc1ccc2cc1Oc1cc3c(cc1OC)CC[N+](C)(C)[C@H]3Cc1ccc(cc1)Oc1c(OC)c(OC)cc3c1[C@@H](C2)[N+](C)(C)CC3,0.153% (inactive)
11,C=CCCC(=O)O,-0.686% (inactive)
12,CCC(C)(CN(C)C)OC(=O)c1ccccc1 (stereo not given),-0.05% (inactive)
13,NC(=O)Cc1cccc2ccccc12,-1.16% (inactive)
14,COC(=O)Nc1ccc(Cl)c(Cl)c1,-0.111% (inactive)
15,COc1cc(C(=O)OC(COCCC(C)C)CN2CCOCC2)cc(OC)c1OC (stereo not given),-0.125% (inactive)
16,CNCCO,-0.0669% (inactive)
17,C[N+]1(C)CCCC(OC(=O)C(O)(c2ccccc2)c2ccccc2)C1 (stereo not given),-0.878% (inactive)
18,CC1=CCC(O)(C(C)C)CC1 (stereo not given),0.61% (inactive)
19,O=C1CCCCCCCCCCCCCCO1,0.0094% (inactive)
20,OCCc1ccccn1,-0.6% (inactive)

# — PubChem BioAssay (Tox21)
